Screening results as filed in PubChem.
Only some compounds are listed: those with a hit (about 19% of all), similar ones and a draw of the others.
HT1080-NT tox – kills 2HG-producing HT-1080-NT fibrosarcoma cells; HT-1080-NT fibrosarcoma viability, CellTiter-Glo ATP luminescence, 48 h; Potency, µM (top dose mostly 46.1 µM), hits mostly cytotoxic; 360,000 compounds, 1.6% hits; AID 686970;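 further: NT is the 2HG producing partner of a matched IDH1 knockdown line; nearly all actives have a fitted effect of over 55% in size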
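Viability of the 2HG-overproducing fibrosarcoma line after 48 hours of compound exposure at 37 degrees C was determined by luminescence with CellTiter-Glo, and concentration-effect curves were then fitted and categorized.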
IL-1B inflam inh – inhibitors of inflammasome signaling (IL-1 beta secretion); THP-1 LPS/ATP IL-1B secretion, AlphaLISA, 16 h; active compounds read low; activity change, % at 57.5 µM; 360,000 compounds, 4.7% hits; AID 743279; in the data active means activity change below about -50%; inconclusive means mostly about -30% to -49%
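Secreted IL-1B measured by AlphaLISA bead assay after 16 h compound exposure of THP-1 cells; compounds (final up to 57.5 uM) added 1 h before LPS (250 ng/mL) and ATP (1.25 mM) stimulation; lower signal means less secretion.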
DT40 TDP1 no CPT – qHTS for Inhibitors of human tyrosyl-DNA phosphodiesterase 1 (TDP1): qHTS in cells in absence of CPT | DT40 Tdp1-/- hTDP1 cells, no CPT, ATP luminescence, 48 h | Potency, µM (doses to about 46.2 µM), usual class: inhibitors | 420,000 compounds, 15% hits | AID 686978, 2013; further: nearly all actives have a fitted effect of over 55% in size
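Seeded 400 DT40-hTDP1 cells/well (vehicle DMSO, no 20 nM CPT); pinned compounds; ≥48 hr at 37 °C; CellTiter-Glo luminescence as viability measure.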
DT40 TDP1 CPT – growth inhibition of DT40 Tdp1-/-;hTDP1 cells with camptothecin (screen for TDP1 inhibitors). Potency, µM (doses to about 46.2 µM), hits mostly inhibitors. chicken DT40 Tdp1-/-;hTDP1 cells + 20 nM CPT, ATP luminescence, 48 h. AID 686979. 420,000 compounds, 12% hits; further: nearly all actives have a fitted effect of over 55% in size
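Cell growth measured by CellTiter-Glo luminescence after a minimum 48 h, 37 C compound exposure with 20 nM CPT in Tdp1-knockout DT40 cells stably expressing hTDP1, seeded 400/well; qHTS titration format.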
HT1080 IDH1KD tx – toxicity to HT-1080 IDH1 knockdown cells (counter line); HT-1080 IDH1 knockdown viability, ATP luminescence, 48 h; Potency, µM (highest dose often 46.1 µM), actives largely listed as cytotoxic; 360,000 compounds, 2% hits; AID 686971
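After a 2 h attachment period, IDH1KD HT-1080 cells took pin-transferred compound for 48 h at 37 °C; ATP-based luminescence after 10 min room-temperature reagent incubation reported viability.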
Hits are given with their value; i = inactive; ? = inconclusive; nt = no result shown; [ ] = remark or other dose. Unless noted, the call rests on the fitted dose curve; in most records, active means well fitted curve in the direction sought with a large enough effect; inconclusive means small, poorly fitted or top-dose-only effect, or another doubt; inactive means no such curve, though single readings can be large; an effect the other way counts as inactive or inconclusive.

SMILES	HT1080-NT tox	IL-1B inflam inh	DT40 TDP1 no CPT	DT40 TDP1 CPT	HT1080 IDH1KD tx
CCc1ccc(-c2cc(C)no2)cc1S(=O)(=O)N1CCN(c2ccc(F)cc2)CC1	i	i	?	?	i
CN(C)/C(=N\S(=O)(=O)c1ccc(Cl)cc1)c1ccc(F)cc1	i	i	i	i	i
Cc1scc(-c2n[nH]c(=S)n2C(C)c2ccccc2)c1C (stereo unspecified)	i	i	16.4µM	?	i
COc1cccc(/C=N/NC(=O)CSc2cccc3cccnc23)c1	i	i	12µM	?	i
COc1ccc(-n2nc3c(N4CCC(C(=O)NCCc5ccco5)CC4)nnc(C)c3c2C)cc1	?	-50.7	?	?	?
COC(=O)C1CCN(Cc2ccc3c(c2)CN(C(=O)c2ncc(C)[nH]2)CCO3)CC1	nt	nt	i	i[9.04 µM]	nt
CC(=O)Nc1ccc(OC(F)(F)C(F)C(F)(F)F)c(NC(C)=O)c1 (stereo unspecified)	i	i	i	i	i
O=C(Cn1ccc2cc(S(=O)(=O)N3CCCC3)ccc21)NCc1ccco1	i	i	i	i	i
O=C(NNC(=O)c1cc2cc(Br)ccc2oc1=O)c1ccc(O)cc1O	?	i	9.2µM	5.17µM	1.84µM
COc1ccc(-c2cn[nH]c2-c2ccc(OCc3ccccc3F)cc2O)cc1OC	29µM	?	12µM	29µM	18µM
CCOC(=O)Cc1ccc(NC(=O)Nc2nnc(N3CCCCC3C)s2)cc1 (stereo unspecified)	nt	nt	11.6µM	11.6µM	nt
COc1cccc(/C=N/N2CCN(c3ccncc3S(=O)(=O)N3CCCCC3)CC2)c1	i	i	2.6µM	?	i
CCCn1c(=O)sc2cc(NC(=O)c3ccccc3Cl)ccc21	nt	nt	?	20.6µM	nt
COc1cccc(-c2cn3nc4c(nc3n2)CCCC4)c1	?	i	16.4µM	i	16.4µM
CCc1nc(SCc2cc(=O)c3cc(C)ccc3[nH]2)n[nH]1	nt	nt	i	i	nt
CCCCC(NC(C)=O)c1nc2ccccc2[nH]1 (stereo unspecified)	i	i	i	i	i
CN(C)CCCN(C(=O)c1sc2ccccc2c1Cl)c1nc2c(F)cccc2s1	i	i	?	i	i
CCn1c(COc2ccc(C)cc2)nc2ccccc21	i	-76	?	?	i
COc1cc(NC(=O)COC(=O)CCOc2ccc(C)cc2)cc(OC)c1	i	i	i	i	i
CC(=O)Nc1sc(N/N=C\c2ccccc2F)nc1-c1cccs1	i	i	i	i	i
O=C(CSc1nc2c([nH]c3ccccc32)c(=O)n1-c1ccccc1F)Nc1ccccc1C(F)(F)F	nt	nt	21µM	16µM	nt
Cc1ccc(S(=O)(=O)N2CCN(C(=O)[C@H](Cc3ccccc3)NC(=O)c3ccco3)CC2)cc1C	i	i	16.4µM	?	i
COc1ccc(-c2cc(-c3c(O)c(OC)c4occc4c3OC)[nH]n2)cc1	?	?	5.8µM	5.8µM	?
COc1ccccc1-c1noc(-c2ccc(N3CCC(C)CC3)c([N+](=O)[O-])c2)n1	nt	nt	13µM	?	nt
O=C(NCC1CC1)c1ccc2nc(-c3ccoc3)c(-c3ccoc3)nc2c1	nt	nt	11.2µM	?	nt
SMILES	HT1080-NT tox	IL-1B inflam inh	DT40 TDP1 no CPT	DT40 TDP1 CPT	HT1080 IDH1KD tx
C=CCn1nnnc1-c1cc(Cl)cc(Cl)c1	i	i	i	i	i
CCCCNC(=O)C[C@@H]1C[C@@]2(C(=O)OC)CC(C)(C)CC=C2N(Cc2ccccc2)C1=O	i	i	?	?	i
COc1ccc(C(=O)N2CCCC(c3cc(C(=O)NCc4ccccc4)no3)C2)cc1 (stereo unspecified)	i	i	?	?	i
Cc1ccc(CNCc2cc(Cl)ccc2O)cc1	i	?	?	?	i
COc1cc(OC)cc(C(=O)NCC(=O)NCCN2C(=O)S/C(=C\c3ccccc3Cl)C2=O)c1	i	i	?	?	i
CCOC(=O)C1(C)CCN1C(=O)c1ccccc1 (stereo unspecified)	i	i	i	i	i
CCC1C(=O)N=C(SCC(=O)Nc2nc3ccccc3s2)NC1=O (stereo unspecified)	i	i	i	i	i
